# Reference: PubChem BioAssay (NCI)
# Several values for one entry are separate records, joined by “and”; a condition that tells them apart may be missing. Equal entries are not always repeated. The panel holds about 83,000 compounds, 20% with a hit somewhere; the sample as a whole holds those more often.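 Compound tested at a single concentration for 48 hours in 96-well plates; a percent growth value below 10 was scored as active.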 Activity calls are given as the source filed them.
# Tested on: HL-60(TB) leukemia
# Test: NCI-60 one-dose screen, 48 h (100 = growth as untreated, 0 = no growth, -100 = all killed)
# Conditions: 10 µM unless noted
# Experimental: Growth inhibition of the HL-60(TB) human tumor cell line is measured as a screen for anti-cancer activity. Cells are grown in 96 well plates and exposed to the test compound for 48 hours. Compounds are tested at a single concentration, which is 10^-5 M for most compounds. The reported endpoint is percent growth (GI% or GIPRCNT), where numbers from 0 - 100% represent growth inhibition, and numbers from -100% - 0 represent cell death. For example, a value of 40 represents 60% growth inhibition. A value of 0 means no net growth occurred over the course of the experiment. A value of -40 indicates 40% of cells at the beginning of the experiment died by the end of the experiment. A value of -100 means all cells are dead at the end of the experiment.
# NCI-60 Human Tumor Cell Lines Screen was performed using the standard one-dose NCI protocol, which is described in more detail at https://dtp.cancer.gov/discovery_development/nci-60/default.htm.
# Compounds with GIPRCNT values below 10 were considered active. Activity score was based on GIPRCNT using the following formula: […]
# Score is 0 for GIPRCNT values of 100 or above, 50 for GIPRCNT values of 0, and 100 for GIPRCNT values of -100.
row,SMILES,growth
1,CCCCCCCCCCNCCSS(=O)(=O)O,79% (inactive)
2,CCc1c(CC(=O)O)c2cc(C)ccc2n1Cc1ccc(Cl)cc1,89.3% (inactive) and 161% (inactive)
3,N#Cc1c(-c2ccccc2)cc(-c2ccccc2)n(CCC(=O)O)c1=O,13.8% (inactive)
4,O=c1c2sc3ncccc3c2nnn1-c1ccccc1,106% (inactive)
5,O=C1c2ccccc2-c2c1c1c(=O)[nH]c3ccccc3c1n2Cc1ccccc1,73.9% (inactive)
6,Cc1ccc(C2C=C(c3ccc(Cl)cc3)N=C3SC=CN32)c(Br)c1 (stereo not given),104% (inactive)
7,O=C(O)CCCCCCCCCCCCCCC(=O)O,102% (inactive)
8,COc1ccc2sc3c(NCCCN(C)C)nc4ccccc4c3c(=O)c2c1,38.7% (inactive)
9,NNC(=O)/C(=C\c1ccc([N+](=O)[O-])cc1)CC(=O)c1ccc(Cl)c(Cl)c1,98.9% (inactive)
10,O=C1N(C2CCCCC2)C(=O)N1C1CCCCC1,-16.2% (active)
11,COc1ccc(CC(C#N)c2cc3ccccc3[nH]2)cc1 (stereo not given),97.5% (inactive)
12,CCC(C)C1(C2CCCC2)NC(=O)NC1=O (stereo not given),63.4% (inactive) and 98.2% (inactive)
13,COC(=O)CCC(=O)C(=O)OC,-21% [10 mM] (active)
14,COc1ccc(-c2ccc(C)n2-c2ccc(-c3nc4ccccc4s3)cc2)cc1,53.5% (inactive)
15,Cn1cc(-c2cc3ncnc(Nc4ccc(CC(=O)Nc5cc(C(C)(C)C)on5)cc4)c3s2)cn1,57.5% (inactive)
16,CCN(CC)CCCC(C)Nc1c2ccc(Cl)cc2nc2ccc(O)cc12 (stereo not given),45.7% (inactive)
17,C/C(=N\N=C(/C)c1cccc([N+](=O)[O-])c1)c1cccc([N+](=O)[O-])c1,125% (inactive)
18,CCCCCn1ncc(-c2c(O)c(O)cc3c(O)c(-c4c(C)cc5c(-c6cnn(CCCCC)n6)c(O)c(O)cc5c4O)c(C)cc23)n1,-22.3% (active)
19,COC(=O)c1ccccc1C(=O)c1c(C)cc(C)cc1C,84.6% (inactive)
20,c1ccc2c(c1)oc1c3c(ccc12)NCCC3,91.8% (inactive)

row,SMILES,growth
1,C=C1NC(=O)C(C(C)CC)NC(=O)C2CSCC(NC(=O)CCC(=O)O)C(=O)NC(Cc3ccccc3)C(=O)NC(C)C(=O)NC(CC(C)CC)C(=O)NC(C(=O)NC(Cc3ccccc3)C(=O)N3CCCC3C(=O)N2)C(C)OC(=O)C(CO)NC(=O)C(C(O)COC)N(C)C(=O)C(C(C)C)NC(=O)C(CC(C)CC)NC1=O (stereo not given),-26.8% [6 µM] (active)
2,COc1cccc(OC(=O)c2ccccc2)c1OC(=O)c1ccccc1,69.6% (inactive)
3,O=C(CC(=O)c1ccccc1F)Nc1ccc([N+](=O)[O-])cc1,98.2% (inactive)
4,O=C(Cc1ccc(/C=C/C(=O)c2ncc[nH]2)cc1)Nc1ccccc1,7.76% (active)
5,Cc1ccc(-c2cc(-c3ccc(Cl)cc3)nc(NC(=O)c3cccnc3)n2)cc1,110% (inactive)
6,CSc1nnc(-c2cnn3c2NC(c2ccccc2)C3)n1-c1ccc(C(F)(F)F)cc1 (stereo not given),73.6% (inactive)
7,O=C(CN1CCCCC1)Nc1nc(-c2cc3ccccc3oc2=O)cs1,93.8% (inactive)
8,Cc1ccc(NCSc2ccc(Cl)cc2)cc1,3% (active) and 22.5% (inactive)
9,Cc1ccc2oc(=O)cc(-c3nc4ccc([N+](=O)[O-])cc4[nH]3)c2c1,53.1% (inactive)
10,COc1ccc(C(=O)C(=O)c2ccccc2)cc1,94.2% (inactive)
11,Nc1c(C(=O)Nc2ccncc2)sc2nc3c(cc12)C(O)CCC3 (stereo not given),95.4% (inactive)
12,CCOC(=O)C(=O)C(C(=O)OCC)c1ccccc1 (stereo not given),95.6% (inactive)
13,COC(=O)c1ccc(CSc2nnc(-c3c(C)nc4ccc(C)cn34)o2)cc1,97.5% (inactive)
14,N#CC(C#N)=C1NC(c2ccccc2)=C(c2ccccc2)C(c2ccccc2Cl)=C1C#N,79.2% (inactive)
15,N#Cc1ccc(NC(=O)Nc2ccc(Oc3ccc(NC(=O)Nc4ccc(C#N)cc4)cc3)cc2)cc1,-38.5% (active)
16,O=c1c2c(c3ccccc3n1-c1ccccc1)NC(=S)NC2c1ccccc1 (stereo not given),44.3% (inactive)
17,Cc1ccc(N)cc1S(=O)(=O)O,92.7% (inactive) and 111% (inactive)
18,COCCN(C(=O)c1ccc(F)cc1F)c1c(N)n(Cc2ccccc2)c(=O)[nH]c1=O,132% (inactive)
19,CCCCCCC(O)(c1ccc(F)cc1)C(CN1CCOCC1)c1ccccc1 (stereo not given),30.8% (inactive)
20,O=C1C(Cl)=C(Oc2ccccc2)C(=O)c2ccccc21,76% (inactive)
